The inhibition is the change of the read-out against control, counted positive when it falls.

Hit rate of the full screen: of about 5,000 compounds, about 3,900 (78%) were called active. The set was probably picked from earlier hits. Only a sample is shown. A number with no mark means an inactive call. No stated cut-off is given here; in the data, active means inhibition above about 22%; inactive means the rest.

This test can be described thus: fluorescence retest of MPTP screen hits in isolated mitochondria, single concentration (AID 624504).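 Further: 0% = DMSO vehicle and 100% = positive control.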 The conditions noted are these: membrane potential, Rhodamine 123 fluorescence, at 10 µM, active compounds read high.
For the compound `O=C(Nc1nnc(SCc2c(Cl)cccc2Cl)s1)c1cccc([N+](=O)[O-])c1`, the inhibition was 82.1% (active).
To `CN(C(=O)Nc1ccc(Cl)cc1)n1cnc2ccccc2c1=O` belongs 89.2% (active).
Then `CCCC(C(=O)OCCN(CC)CC)(c1ccccc1)c1ccccc1`, with 4.44%; and `Fc1ccccc1CNC(=S)Nc1ccc(Cl)cc1`, with 90.7% (active); and `O=C(Nc1ccccc1)Nc1nc2ccccc2s1`, with 80.6% (active).
To `COc1cccc(CNc2nc(NCc3cccs3)nc3ccsc23)c1` belongs 102% (active).
On to `CCN(CC)S(=O)(=O)c1ccc(N(C)Cc2ccc(C(F)(F)F)cc2)nc1`, for which the inhibition is 93.6% (active).
To `Cc1c(C(=O)OC(C)C)sc(NC(=O)c2cccnc2)c1C#N` belongs 82.8% (active); to `Cc1nn(C)cc1CNC(=O)Nc1ccc(Cl)cc1`, 96.6% (active); to `O=C(CCN1C(=O)/C(=C/c2cccs2)SC1=S)NNC(=O)c1cccc(O)c1`, 49% (active).
Regarding `c1ccc2c(CSCc3nc4ccccc4[nH]3)cccc2c1`, the inhibition was 55.6% (active).
Then `O=C(Nc1cccc(C(F)(F)F)c1)c1ccc(N2CCNCC2)c([N+](=O)[O-])c1`, with -27%; and `O=C(NNc1c2ccccc2nc2ccccc12)c1cc2ccccc2cc1O`, with 31.4% (active).
Consider `O=C1CCCN1CCCNC(=S)Nc1ccc(F)c(Cl)c1`, for which the inhibition is 90.3% (active).
Then `O=C(Nc1nc2ccc([N+](=O)[O-])cc2s1)c1ccncc1`, with 20.6% (active); and `O=c1c2ccccc2nc2n1C(CSCc1cccc(C(F)(F)F)c1)CS2` (stereo unspecified), with 80.9% (active).
Then `O=[N+]([O-])c1cc(Br)c(O)c(/C=N/Nc2nc3ccccc3s2)c1`, with 65.6% (active); and `C=CCSc1nsc(NC(=O)Nc2cccc(C(C)=O)c2)n1`, with 84.6% (active).
To `COc1ccc2sc(N(CCCN(C)C)C(=O)c3ccc(S(=O)(=O)N(C)C4CCCCC4)cc3)nc2c1` belongs -15.4%; to `CCOC(=O)c1cc2cc(-c3c(C(=O)OCC)oc4cc(O)cc(O)c4c3=O)ccc2o1`, 47.3% (active); to `COc1ccc(S(=O)(=O)Nc2ccc3oc(C)c(C(C)=O)c3c2)cc1`, 63.9% (active).
For `O=C(NC1CCN(Cc2ccccc2)CC1)c1cc(Br)c(Br)[nH]1`, the inhibition is 9.55%.
Then `Cc1nc2nc(SCC(=O)Nc3cccc(F)c3)[nH]c2cc1Br`, with 81.1% (active).
Then `Cc1ccc(C)c(S(=O)(=O)N2CCN(c3ncnc4sccc34)CC2)c1`, with 104% (active); and `CC1=C/C(=N\OS(=O)(=O)c2ccccc2)C=CC1=O`, with 92.7% (active); and `Cc1nc2c(OCc3ccc(Cl)cc3Cl)cccn2c1N(C)CC1CC1`, with 105% (active).
For the compound `CC(C)(CCl)C(=O)Nc1ccc(Sc2ccc(F)cc2)cc1`, the inhibition was 80.4% (active).
Consider `O=C(Nc1cccc(-c2cccc(Cl)c2)c1)C1CCN(C2CCC2)CC1`, for which the inhibition is -9.69%.
Then `Cc1csc(NC(=S)Nc2cccc(Cl)c2)n1`, with 73.4% (active).
Then `COc1ccc(/C=C(/CC(=O)Nc2ccc(C)cc2)c2nc3ccccc3s2)cc1`, with -7.49%; and `CCC(C)N1C(=O)S/C(=C/c2ccc(Sc3nc4ccccc4[nH]3)o2)C1=O` (stereo unspecified), with 91.4% (active); and `c1ccc2c(c1)C(=NC1CCCCC1)NC2=NC1CCCCC1`, with 92.1% (active).
To `N#Cc1c(-c2cccs2)nc(SCC(=O)c2ccc(Br)cc2)[nH]c1=O` belongs 61.2% (active); to `COc1cc(NC(=O)c2cncc(-c3ccc(C#N)cc3)c2)cc(C(=O)Nc2cccc(C(F)(F)F)c2)c1`, 58.3% (active); to `CC(NC(=S)Nc1ccc(OC(F)F)cc1)c1ccc(F)cc1` (stereo unspecified), 93.7% (active).
Consider `S=C(NCCCc1ccccc1)Nc1ccc(Br)cc1`, for which the inhibition was 91.8% (active).
Then `CCCCC(=O)NNC(=S)NC(=O)C(c1ccccc1)c1ccccc1`, with -2.85%.
Then `Cc1ccc(NC(=S)NC(NC(=O)Cc2cccc3ccccc23)C(Cl)(Cl)Cl)cc1` (stereo unspecified), with 70.9% (active); and `CCn1c(CNC(=O)c2cc(OC)c(OC)c(OC)c2)cc2cc(C)ccc21`, with 72.8% (active); and `S=C(Nc1ccccc1)Nc1ccc2ccccc2c1`, with 89.2% (active).
Then `O=C(Nc1ccc(Cl)cc1)Nc1ccc(Oc2cccnc2)nc1`, with 94.2% (active); and `Cc1ccc(-c2nc(COC(=O)c3c(C)noc3C)cs2)cc1`, with 23.4% (active).
For `O=C(NCCNc1ccc([N+](=O)[O-])cc1)c1cccc2c(Br)cccc12`, the inhibition was 84.9% (active).
To `CCCc1[nH]nc2c1C(c1c(C)nn(-c3ccccc3)c1Cl)C(C#N)=C(N)O2` (stereo unspecified) belongs -3.33%; to `O=C(CSc1nc(-c2ccccc2)cs1)Nc1cccc([N+](=O)[O-])c1`, 80.1% (active); to `CCc1ccc(NC(=O)Nc2ccncc2)cc1`, 71.8% (active).
As to `N/C(=N\OC(=O)Nc1ccc(Cl)c(Cl)c1)c1ncc(C(F)(F)F)cc1Cl`, the inhibition is 118% (active).
As for `COc1ccc2oc(-c3cccc(NC(=O)CSc4ccc(Cl)cc4)c3)nc2c1`, the inhibition is 70.8% (active).
To `Fc1ccc2[nH]c3c(N4CCSCC4)ncnc3c2c1` belongs 94% (active).
To `N=c1n(Cc2ccc(Cl)cc2)c2ccccc2n1CC(O)c1ccco1` (stereo unspecified) belongs 4.39%.
For the compound `CCCOc1ccc(C(=O)C(CCC(CNCC)C(=O)c2ccc(OCCC)cc2)CNCC)cc1` (stereo unspecified), the inhibition is -13.8%.
As to `S=C(NCCc1ccccc1)NCc1ccccc1Cl`, the inhibition was 67.2% (active).
Then `Cc1onc(-c2ccccc2)c1C(=O)NNC(=S)NC(=O)c1ccc(F)cc1`, with 2.46%.
Then `Cc1ccc2c(c1)C1CN(C)CCC1N2S(=O)(=O)c1ccc(Oc2ccc([N+](=O)[O-])cc2)cc1` (stereo unspecified), with -16.2%; and `CC(C)c1ccc(NC(=S)NC2CC3C=CC2C3)cc1` (stereo unspecified), with 91% (active).
`Cc1cc2ncn(CCCCOc3ccccc3)c2cc1C`: the inhibition was 36.7% (active).
Then `CCCCc1nc(NCCN)c(C#N)c2c1CSC(C)(C)C2`, with -9.33%; and `Cc1ccc(Nc2c3c(nc4ccccc24)CCC3)cc1`, with 76.8% (active); and `COc1ccc(C(=O)NC2CCCc3c2cnn3-c2cccc(C)c2C)c(OC)n1` (stereo unspecified), with 84.1% (active).
Regarding `O=C(/C=C(O)/C=C/c1ccc(O)cc1)/C=C/c1ccc(O)cc1`, the inhibition was 70.7% (active).
To `NC(N)=N/N=C/c1ccc(Cl)c([N+](=O)[O-])c1` belongs -8.15%.

Values taken from PubChem BioAssay AID624504 (Sanford-Burnham Center for Chemical Genomics, 2012).
